Results from PubChem BioAssay (NCI).
This is part of a sample that, as a whole, favours compounds with a hit. Of some 79,000 tested, about 15% had one in any assay. Unmarked numbers belong to inactive results. Calls of active or inactive are those of the source. Cut-off read from the data, not from the text of the source: active = growth inhibition above about 70%; inactive = the rest.

Legend:
[1] = NCI Yeast Anticancer Drug Screen. Data for the rad52 strain (AID 147);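 note: 0% = growth of vehicle-treated control cultures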; settings: S. cerevisiae rad52 mutant growth inhibition, stronger effect = higher value
Outline: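 The repair-mutant yeast strain was incubated with compounds, then growth was read and inhibition derived relative to vehicle.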

[2] = NCI Yeast Anticancer Drug Screen. Data for the wt1 strain (AID 149);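 note: 0% = growth of vehicle-treated wt1 cultures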; settings: S. cerevisiae wt1 strain (SPY 50644) growth inhibition, stronger effect = higher value
Outline: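 Using yeast strain wt1, compound-induced growth inhibition was determined against vehicle-treated cultures.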

[3] = NCI Yeast Anticancer Drug Screen. Data for the rad50EPP+ strain (AID 151);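 note: 0% = growth of vehicle-treated control cultures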; settings: S. cerevisiae rad50 mutant strain, stronger effect = higher value
Outline: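 Vehicle-normalised growth inhibition; rad50EPP+ yeast strain, altered in DNA damage repair, compound-treated.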

[4] = NCI Yeast Anticancer Drug Screen. Data for the mgt1 strain (AID 153); settings: S. cerevisiae mgt1 mutant growth inhibition, stronger effect = higher value
Outline: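 Vehicle-normalized growth inhibition is determined in mgt1 yeast, a strain selected for a defined alteration in DNA repair or cell cycle control.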

[5] = NCI Yeast Anticancer Drug Screen. Data for the rad50 strain (AID 155);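 note: 0% = growth of vehicle-only cultures of the same strain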; settings: S. cerevisiae rad50 strain growth inhibition, stronger effect = higher value
Outline: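 Relative growth inhibition (compound vs vehicle) was measured in yeast with a defined repair-gene alteration.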

[6] = NCI Yeast Anticancer Drug Screen. Data for the mec2-1 strain (AID 157); settings: S. cerevisiae mec2-1 strain, stronger effect = higher value
Outline: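 Mutant yeast (mec2-1) grown with compound; growth inhibition relative to vehicle control reported.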

[7] = NCI Yeast Anticancer Drug Screen. Data for the rad14 strain (AID 159);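 note: 0% = growth of vehicle-treated control cultures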; settings: S. cerevisiae rad14 strain growth inhibition, stronger effect = higher value
Outline: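 Screen for anticancer potential: a yeast strain altered in DNA damage repair is grown with compound, and reduced growth is quantified against vehicle controls.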

[8] = NCI Yeast Anticancer Drug Screen. Data for the sgs1 mgt1 strain (AID 161);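 note: 0% = growth of cultures given vehicle only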; settings: S. cerevisiae sgs1 mgt1 strain, stronger effect = higher value
Outline: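 Percent growth inhibition was derived by comparing compound-exposed mutant yeast with vehicle-exposed cultures. The strain carries alterations in DNA damage repair.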

[9] = NCI Yeast Anticancer Drug Screen. Data for the CLN2oe strain (AID 163);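 note: 0% = growth of vehicle-only control cultures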; settings: S. cerevisiae CLN2oe strain, stronger effect = higher value
Outline: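 Compounds are applied to yeast harbouring a defined cell-cycle control change; reduced growth compared with vehicle-treated controls gives the value.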

[10] = NCI Yeast Anticancer Drug Screen. Data for the cln2 rad14 strain (AID 165);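 note: 0% = growth equal to vehicle treated cultures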; settings: S. cerevisiae cln2 rad14 strain, stronger effect = higher value
Outline: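 Readout is yeast growth inhibition versus vehicle-treated controls, using a strain with cln2 and rad14 alterations exposed to compound.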

[11] = NCI Yeast Anticancer Drug Screen. Data for the bub3 strain (AID 167); settings: S. cerevisiae bub3 mutant strain, stronger effect = higher value
Outline: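 Screening used yeast with an engineered genetic alteration affecting cell cycle control. Compound-exposed cultures were compared with vehicle cultures, and reduced growth was taken as inhibition.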

[12] = NCI Yeast Anticancer Drug Screen. Data for the wt2 strain (AID 169);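 note: 0% = growth of vehicle-treated yeast cultures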; settings: S. cerevisiae wt2 strain growth inhibition, stronger effect = higher value
Outline: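 Against vehicle-treated controls, the growth of yeast exposed to each compound was compared, and the inhibition was recorded.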

[13] = NCI Yeast Anticancer Drug Screen. Data for the mlh1 strain (AID 171);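 note: 0% = growth of vehicle-treated control cultures of the same strain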; settings: S. cerevisiae mlh1 strain growth inhibition, stronger effect = higher value
Outline: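 Measured: yeast growth. Reference: vehicle-treated controls. Organism: strain with a defined alteration affecting DNA damage repair or cell cycle control, treated with compound.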

[14] = NCI Yeast Anticancer Drug Screen. Data for the sgs1 strain (AID 173);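 note: 0% = growth of vehicle-only control cultures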; settings: S. cerevisiae sgs1 mutant, stronger effect = higher value
Outline: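 Each compound was added to cultures of the altered yeast strain. Growth was recorded, and inhibition was derived by comparison with vehicle controls.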

[15] = NCI Yeast Anticancer Drug Screen. Data for the mlh1 rad18 strain (AID 175); settings: S. cerevisiae mlh1 rad18 strain growth inhibition, stronger effect = higher value
Outline: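 Genetically defined yeast (DNA repair-deficient) exposed to compounds; growth inhibition determined relative to vehicle.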

[16] = NCI Yeast Anticancer Drug Screen. Data for the rad18 strain (AID 177); settings: S. cerevisiae rad18 mutant growth inhibition, stronger effect = higher value
Outline: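 Vehicle-treated cultures served as the baseline for scoring compound-induced growth inhibition in DNA-repair-mutant yeast.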

[17] = at 5.0 µM (retest, dose inferred, filed as 0.5)
[18] = at 50.0 µM (retest, dose inferred, filed as 5.0)

O=C1CSC(/C=C/c2ccccc2)N1c1ccc(-c2ccc(-n3c(-c4ccccc4)nc4ccccc4c3=O)cc2)cc1 (stereo not drawn)
growth inhibition ([1]; at 1.2 µM): -2%
growth inhibition ([1]; at 3.7 µM): 1%
growth inhibition ([1]; at 11.0 µM): 4%
growth inhibition ([1]; at 33.0 µM): 15%
growth inhibition ([1]; at 100.0 µM): 61%
growth inhibition ([2]; at 1.2 µM): -2%
growth inhibition ([2]; at 3.7 µM): -2%
growth inhibition ([2]; at 11.0 µM): -3%
growth inhibition ([2]; at 33.0 µM): -6%
growth inhibition ([2]; at 100.0 µM): 14%
growth inhibition ([3]; at 1.2 µM): 2%
growth inhibition ([3]; at 3.7 µM): 10%
growth inhibition ([3]; at 11.0 µM): 19%
growth inhibition ([3]; at 33.0 µM): 28%
growth inhibition ([3]; at 100.0 µM): 29%
growth inhibition ([4]; at 1.2 µM): -2%
growth inhibition ([4]; at 3.7 µM): -2%
growth inhibition ([4]; at 11.0 µM): -4%
growth inhibition ([4]; at 33.0 µM): 19%
growth inhibition ([4]; at 100.0 µM): 81% (active)
growth inhibition ([5]; at 1.2 µM): -1%
growth inhibition ([5]; at 3.7 µM): 3%
growth inhibition [5, 17]: -9%
growth inhibition ([5]; at 11.0 µM): 5%
growth inhibition ([5]; at 33.0 µM): 22%
growth inhibition [5, 18]: 78% (active)
growth inhibition ([5]; at 50.0 µM): 75.5% (active)
growth inhibition ([5]; at 100.0 µM): 58%
growth inhibition ([6]; at 1.2 µM): -1%
growth inhibition ([6]; at 3.7 µM): 0%
growth inhibition [6, 17]: 0%
growth inhibition ([6]; at 11.0 µM): 1%
growth inhibition ([6]; at 33.0 µM): 7%
growth inhibition [6, 18]: 45%
growth inhibition ([6]; at 50.0 µM): 42.5%
growth inhibition ([6]; at 100.0 µM): 67%
growth inhibition ([7]; at 1.2 µM): 1%
growth inhibition ([7]; at 3.7 µM): 2%
growth inhibition ([7]; at 11.0 µM): 9%
growth inhibition ([7]; at 33.0 µM): 31%
growth inhibition ([7]; at 100.0 µM): 79% (active)
growth inhibition [8, 17]: -1%
growth inhibition [8, 18]: 5%
growth inhibition ([8]; at 50.0 µM): 87.2% (active)
growth inhibition ([9]; at 1.2 µM): 2%
growth inhibition ([9]; at 3.7 µM): -1%
growth inhibition ([9]; at 11.0 µM): -6%
growth inhibition ([9]; at 33.0 µM): -9%
growth inhibition ([9]; at 100.0 µM): 22%
growth inhibition [10, 17]: 9%
growth inhibition [10, 18]: 42%
growth inhibition ([10]; at 50.0 µM): 32.5%
growth inhibition ([11]; at 1.2 µM): 4%
growth inhibition ([11]; at 3.7 µM): 12%
growth inhibition [11, 17]: -6%
growth inhibition ([11]; at 11.0 µM): 22%
growth inhibition ([11]; at 33.0 µM): 35%
growth inhibition [11, 18]: 65%
growth inhibition ([11]; at 50.0 µM): 75% (active)
growth inhibition ([11]; at 100.0 µM): 79% (active)
growth inhibition ([12]; at 1.2 µM): -3%
growth inhibition ([12]; at 3.7 µM): -3%
growth inhibition ([12]; at 11.0 µM): -4%
growth inhibition ([12]; at 33.0 µM): 5%
growth inhibition ([12]; at 100.0 µM): 62%
growth inhibition ([13]; at 1.2 µM): -2%
growth inhibition ([13]; at 3.7 µM): -1%
growth inhibition ([13]; at 11.0 µM): -2%
growth inhibition ([13]; at 33.0 µM): 18%
growth inhibition ([13]; at 100.0 µM): 77% (active)
growth inhibition ([14]; at 1.2 µM): -2%
growth inhibition ([14]; at 3.7 µM): -2%
growth inhibition ([14]; at 11.0 µM): 0%
growth inhibition ([14]; at 33.0 µM): 17%
growth inhibition ([14]; at 100.0 µM): 61%
growth inhibition [15, 17]: -6%
growth inhibition [15, 18]: 91% (active)
growth inhibition ([15]; at 50.0 µM): 84.3% (active)
growth inhibition ([16]; at 1.2 µM): -3%
growth inhibition ([16]; at 3.7 µM): 1%
growth inhibition ([16]; at 11.0 µM): 5%
growth inhibition ([16]; at 33.0 µM): 13%
growth inhibition ([16]; at 100.0 µM): 46%
